# Screening data deposited in PubChem BioAssay by several laboratories.
# RecA splice inh: Mtb RecA intein splicing inhibitors, primary screen, biochemical, fluorescence, HTS | cell-free RecA intein splicing | 290,000 compounds, 0.75% hits | Protein RecA (Mycobacterium tuberculosis (strain ATCC 25618 / H37Rv)), P9WHJ3 | inhibition, % (concentration not given with the values); in the data active = inhibition above about 30%;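 note: 0% = vehicle wells and 100% = reference inhibitor control wells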
# Target sequence (P9WHJ3 whole entry, looked up, canonical isoform): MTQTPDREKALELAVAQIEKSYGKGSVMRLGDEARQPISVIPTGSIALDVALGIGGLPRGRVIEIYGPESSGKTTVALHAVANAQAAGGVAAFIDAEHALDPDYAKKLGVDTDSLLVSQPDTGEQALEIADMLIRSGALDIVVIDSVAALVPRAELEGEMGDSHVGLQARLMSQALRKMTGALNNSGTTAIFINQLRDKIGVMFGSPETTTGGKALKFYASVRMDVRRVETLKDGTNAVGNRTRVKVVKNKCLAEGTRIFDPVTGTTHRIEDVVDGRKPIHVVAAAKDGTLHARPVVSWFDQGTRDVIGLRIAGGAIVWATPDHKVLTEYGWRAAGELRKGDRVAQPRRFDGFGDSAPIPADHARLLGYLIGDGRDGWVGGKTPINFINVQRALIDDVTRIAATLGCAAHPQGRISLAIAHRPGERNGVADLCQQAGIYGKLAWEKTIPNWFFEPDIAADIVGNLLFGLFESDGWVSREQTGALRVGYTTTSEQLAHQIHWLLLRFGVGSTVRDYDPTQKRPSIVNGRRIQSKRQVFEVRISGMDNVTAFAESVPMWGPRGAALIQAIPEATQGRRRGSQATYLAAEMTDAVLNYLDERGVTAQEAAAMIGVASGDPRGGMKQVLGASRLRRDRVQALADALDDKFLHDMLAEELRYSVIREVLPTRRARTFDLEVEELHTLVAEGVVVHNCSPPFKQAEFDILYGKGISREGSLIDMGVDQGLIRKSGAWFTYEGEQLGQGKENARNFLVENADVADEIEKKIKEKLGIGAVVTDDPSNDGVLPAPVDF
# Mtb hypoxia inh: PubChem AID 1159583; M. tuberculosis hypoxia-regulated fluorescent reporter, fluorescence; fluorescence inhibition, % (concentration not given with the values); 300,000 compounds, 0.1% hits; in the data active = fluorescence inhibition mostly above about 23%, no sharp cut-off; inactive = mostly below about 17%
# BJeLR viability: MLPCN primary cell-based screen for lethality selective to Ras in HRASV12 cells; BJeLR (HRASV12) viability, CellTiter-Glo ATP luminescence, 48 h; 300,000 compounds, 0.17% hits; inhibition, % (concentration not given with the values); in the data active = inhibition above about 50%
# CCHFV vOTU inh: CCHFV vOTU protease inhibitors, primary screen, biochemical, Pep-AMC substrate, fluorescence | Crimean-Congo hemorrhagic fever virus L polyprotein viral ovarian tumor (vOTU) protease … | inhibition, % at 11.5 µM | 370,000 compounds, 0.55% hits | AID 651958, 2012; in the data active = inhibition above about 30%; note: 0% = vehicle wells with enzyme and 100% = no enzyme wells
# RN4220 kill: growth inhibition of S. aureus RN4220, primary screen, OD600; 16 h; inhibition, % (no concentration beside the values); 330,000 compounds, 0.33% hits; AID 1259311, 2017; in the data active = inhibition above about 85%;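 note: plate controls were untreated cells for no effect and reference antibiotic for full effect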
# ugtP null kill: growth inhibition of ugtP-null S. aureus, primary screen, RN4220 ugtP deletion, OD600; 16 h; growth inhibition, % (no concentration beside the values); 330,000 compounds, 0.54% hits; AID 1259309, 2017; in the data active = growth inhibition above about 68%;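 note: plate controls were untreated wells for no effect and antibiotic for full effect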
# * marks the source's active call; other numbers are inactive results; · = not tested or not shown. In the library only some 1.6% were active in any assay of this set; here they are far more common.
SMILES,RecA splice inh,Mtb hypoxia inh,BJeLR viability,CCHFV vOTU inh,RN4220 kill,ugtP null kill
COc1ccc(-c2csc(Nc3ccc(S(=O)(=O)Nc4cc(OC)nc(OC)n4)cc3)n2)cc1,10.0,0.0,4.2,28.8,4.9,19.7
Cc1cc2nc(Sc3c([N+](=O)[O-])nc(C)n3Cc3ccccc3)[nH]c2cc1C,46.4*,6.3,-0.9,6.5,2.7,22.4
O=C(N/N=C/c1cccnc1)c1ccc(NC(=O)C(c2ccccc2)c2ccccc2)cc1,-4.1,·,106.2*,-2.5,·,·
Cc1ccc2c(c1)-c1c(ssc1=S)C(C)(C)N2C(=O)CSC1=NCCS1,30.1*,1.4,-7.4,-16.8,2.3,14.7
O=C1NC(=O)N(c2ccc3c(c2)OCO3)C(=O)/C1=C/c1ccc(N2CCCCC2)o1,-1.1,19.7,4.3,0.8,-13.5,-6.3
CCOc1ccc(C=NNc2ccccn2)cc1,·,3.6,·,·,7.4,-6.6
Cc1c(N2C(=O)/C(=C/c3ccccc3)SC2=S)c(=O)n(-c2ccccc2)n1C,6.6,15.9,-2.1,16.8,3.0,6.2
Cc1c(CCC(=O)O)c(=O)oc2c(C)c3occ(-c4ccc(Cl)cc4)c3cc12,11.7,18.4,-3.0,-3.5,96.4*,100.7*
CCCOc1cccc(C(=O)NC(=S)Nc2ccc(N3CCN(C)CC3)cc2)c1,-2.6,21.8,-1.3,2.4,9.2,95.1*
CC1C=C(C(=O)N2CCN(Cc3ccc4c(c3)OCO4)CC2)OC(OCc2ccc(CO)cc2)C1 (configuration not stated),·,21.3,·,·,7.4,5.4
CCNc1nc(NC(C)C)nc(N(n2cnnc2)S(=O)(=O)c2ccc(C)cc2)n1,6.0,-14.2,4.7,1.1,76.1,90.2*
O=C(/C=C/c1ccccc1)c1cc(Br)ccc(=O)c1O,0.6,19.6,23.8,-0.5,99.2*,98.7*
CCOc1cccc(/C=N/Nc2ccc(S(=O)(=O)N(CC)CC)cn2)c1O,5.0,·,51.6*,-3.3,·,·
O=C(C=C1NC2(CCCC2)Cc2ccccc21)N1CCOCC1,·,13.0,·,·,3.4,0.8
O=C(Cc1ccc(Cl)cc1)Nc1ccc(-c2nnc(-c3ccco3)o2)cc1,-1.8,4.6,0.4,6.9,-2.8,-16.7
COCCCn1[nH]c2c3c(ccc2c1=O)C(=O)c1ccccc1C3=O,-2.1,-14.0,8.4,3.1,86.4*,83.9*
CCOc1cc(CNCc2ccncc2)cc(Br)c1OCc1ccc(F)cc1,1.1,14.2,3.0,0.9,12.1,93.6*
CC(C)c1ccc(-c2nnn(Cc3nc4ccccc4s3)n2)cc1,1.7,-1.9,-2.0,8.0,1.1,85.0*
C=C1C(=O)CC2=C1[C@](Cc1ccc(F)cc1)(C(=O)OC)N(C(=O)c1ccccc1)C2,·,·,·,1.7,·,·
CCn1cc(C(=O)O)c(=O)c2cc(F)c(N3CCN(S(=O)(=O)c4ccc5c(c4)OCCO5)CC3)cc21,-0.1,22.6,-3.8,3.1,99.9*,100.1*
C[C@]12CCC3C(CC[C@H]4C[C@@H](O)CC[C@]34C)[C@H]1CC[C@H]2O (some centres not stated),·,7.4,·,-6.1,8.7,5.2
O=c1[nH]cc(N=Cc2cc([N+](=O)[O-])ccc2O)c(=O)[nH]1,50.1*,·,7.0,·,·,·
CCOC(=O)C1=C(CC)Nc2ccccc2N=C1NC(=O)Nc1ccc(Cl)c(Cl)c1,2.1,-6.8,11.9,-0.1,100.6*,100.3*
CC(N)=C(C#N)C(=O)CSc1nc2ccccc2c(=O)n1CCCO,·,5.2,·,·,0.4,-26.0
CCN(CC)C(=O)CSc1nnc2nnc3cc(Cl)ccc3n12,42.4*,·,-2.8,-0.1,4.3,10.2
COc1ccccc1C(=O)Nc1nnc(-c2ccc(Cl)cc2)o1,-6.7,15.2,-1.1,-0.8,6.9,8.6
